An excerpt weighted towards active compounds, which were near 2.5% of everything screened.
Env fusion inh: inhibitors of HIV-1 Env-driven cell-cell fusion, primary screen, HeLa-JRFL effector, CEM21 target cells, luciferase; inhibition, % at 12.3 µM; actives 1.1% (n = 360,000);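 active means mean replicate inhibition score of at least 50 and every replicate individually at or above 50; inconclusive means only one of the two criteria met; inactive means mean below 50 and not all replicates reaching 50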;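 further: 0% = plate neutral controls and 100% = maraviroc near 300 nM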
PAX8 inh HTS: inhibitors of PAX8-driven TPO luciferase reporter, primary screen, RMG-I cells, single concentration; SteadyGlo, 24 h; AID 652154, 2013; inhibition, % at 12.6 µM; actives 1.2% (n = 360,000);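 active means mean replicate inhibition at least 60% with every replicate also reaching 60%; inconclusive means only one of the two criteria is met; inactive means mean below 60% and not all replicates reaching 60%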;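 further: luciferase light reporting Pax8 driven TPO promoter activity; plate controls were median of neutral control wells for no effect and mitoxantrone controls for full effect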
F508del corr: F508del CFTR correction, initial screen, CFBE line, single point | CFBE cells, YFP halide quenching; stimulated with forskolin plus potentiator P3; % fluorescence drop versus neutral controls | actives 0.36% (n = 350,000) | activity (quench increase), % at 7.58 µM;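 active means mean added fluorescence quench of at least 8% versus neutral control, with both replicates also reaching 8%; inconclusive means only one of the mean or replicate conditions met; inactive means mean below 8% and not both replicates reaching 8%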;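 further: cells transiently co-express mutant CFTR-F508del with the halide-sensitive YFP; corrector assay measuring rescue of mutant channel to the surface after 24 h compound exposure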
EWS-Fli block: EWS/Fli-driven NR0B1 reporter inhibitors, primary screen, A673 cells, NR0B1 luciferase, luminescence, MLPCN library; viability-normalised; actives 0.67% (n = 350,000); inhibition, % at 12.6 µM;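 active means mean inhibition of at least 50% after viability correction, with every replicate also passing that limit; inconclusive means mean reaches 50% but only one of two replicates passes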;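 further: firefly luciferase signal divided by Alamar Blue viability fluorescence both relative to DMSO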
GAA850 FXN act: FXN promoter activators, primary screen, cell-based, luciferase luminescence, HEK293 lucGAA850. HEK293 lucGAA850 FXN promoter luciferase reporter, 24 h; percent of 10 µM SAHA response. activation, % at 6 µM. actives 0.56% (n = 360,000);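 active means activation above the average of all compounds screened plus 3 SD, cutoff fixed separately per campaign, cut at about 7.5% in these data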;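 further: 0% = DMSO wells and 100% = 10 µM SAHA wells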
Numbers without * were called inactive; ! = not active in a repeat; [ ] = remark or other dose.

`C[C@H]1CCCCO[C@H](CN(C)C(=O)Nc2cccc3ccccc23)[C@@H](C)CN([C@@H](C)CO)C(=O)c2cc(NC(=O)NC3CCCCC3)ccc2O1` gave Env fusion inh 61*[16.7 µM], PAX8 inh HTS 67*, F508del corr -3 and EWS-Fli block 17.
For C[C@H]1CN([C@@H](C)CO)C(=O)Cc2cc(NC(=O)Nc3ccc4c(c3)OCO4)ccc2O[C@H]1CN(C)S(=O)(=O)c1ccc(F)cc1 the results were Env fusion inh -11[16.7 µM], F508del corr 0 and EWS-Fli block 53*.
Screening Cc1ccc2c(c1)N(C)/C(=C/c1cccc[n+]1C)S2 returned Env fusion inh 40, PAX8 inh HTS 79*, F508del corr 1, EWS-Fli block 41 and GAA850 FXN act -2.
`CCCCCCCCN1C(=O)[C@@H](CC(=O)N2CCN(C(=O)c3ccco3)CC2)C[C@@]2(C(=O)OC)C1=C[C@H](C1CCCC1)O[C@@H]2C` gave Env fusion inh 10, PAX8 inh HTS 73*, F508del corr -1 and EWS-Fli block 18.
For C[C@@H]1CN([C@@H](C)CO)S(=O)(=O)c2ccc(C#CC3CC3)cc2O[C@H]1CN(C)C the results were Env fusion inh 11[16.7 µM], F508del corr 0 and EWS-Fli block 3.
Fc1ccc(CSc2nnc(-c3ccncc3)o2)cc1 was read as Env fusion inh 37, PAX8 inh HTS -90, F508del corr 0, EWS-Fli block -27 and GAA850 FXN act -6.
Screening O=C(CCNS(=O)(=O)c1cccc(C(F)(F)F)c1)NC1CC1 returned PAX8 inh HTS -17, F508del corr 16*, EWS-Fli block -2 and GAA850 FXN act 0.
For Cc1ccc(S(=O)(=O)NCc2ccccc2)cc1C(=O)N1CCCCC1 the results were Env fusion inh 18, PAX8 inh HTS -2, F508del corr 0 and GAA850 FXN act -1.
Screening CC(=O)NCCCC[C@@H]1NC(=O)[C@@H]2C[C@H](C(=O)NCc3ccc(F)cc3)[C@H](c3ccc(O)cc3)N2C1=O returned Env fusion inh -4[16.7 µM], F508del corr -2 and EWS-Fli block -16.
Screening CCCn1c(C2CCCN2c2nc(-c3cccc(Br)c3)cs2)nc2cc(Cl)c(Cl)cc21 (stereo not drawn) returned PAX8 inh HTS 19, F508del corr 3, EWS-Fli block 4 and GAA850 FXN act 0.
`Cc1cccc(C)c1NC(=O)C1C(c2ccccc2)=Nc2ccccc2N1C(=O)c1cnccn1` (stereo not drawn) gave Env fusion inh 64*, PAX8 inh HTS -44, F508del corr 5 and EWS-Fli block -44.
C[C@H]1CN([C@@H](C)CO)S(=O)(=O)c2ccc(Br)cc2O[C@H]1CN(C)Cc1ccccc1 was read as Env fusion inh 61*![16.7 µM], PAX8 inh HTS 36, F508del corr -2, EWS-Fli block -2 and GAA850 FXN act 5.
`CS(=O)(=O)N(Cc1ccc(Cl)cc1)c1ccc(C(=O)Nc2cccnc2)cc1` gave Env fusion inh 60* and GAA850 FXN act 1.
For OCC[C@H]1C[C@H](O)[C@@H](O)[C@@]2(OCc3ccccc32)O1 the results were Env fusion inh 1, PAX8 inh HTS -27, F508del corr -1, EWS-Fli block -17 and GAA850 FXN act -1.
CCOc1ccc(-n2c(SCC(=O)c3c(N)n(C)c(=O)n(C)c3=O)nnc2-c2cccnc2)cc1 was read as PAX8 inh HTS 81*, F508del corr 0, EWS-Fli block 2 and GAA850 FXN act 0.
